Among the data in PubChem BioAssay (NCATS) are Potency and activity change, negative = inhibition values, retold here.

Records with an inconclusive call do not appear. Where a call stands in place of a potency, no number is given. The source made the active and inactive calls. Calls come from the whole dose curve; as a rule, active = well fitted inhibition curve with a large enough effect; inconclusive = small, poorly fitted or top-dose-only effect; inactive = flat fitted curve, though single readings scatter.

Sequence of Calcium and integrin-binding protein 1 (Homo sapiens) (Q99828 whole entry, looked up): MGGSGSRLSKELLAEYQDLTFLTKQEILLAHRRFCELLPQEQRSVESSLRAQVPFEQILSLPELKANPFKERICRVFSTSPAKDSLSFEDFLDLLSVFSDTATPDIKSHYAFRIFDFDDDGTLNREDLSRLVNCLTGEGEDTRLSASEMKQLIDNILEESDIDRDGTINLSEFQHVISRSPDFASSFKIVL

The assay concerns the target Calcium and integrin-binding protein 1 (Homo sapiens) (UniProt Q99828). Briefly: Primary qHTS for Identification of Calcium Integrin Binding Protein 1 (CIB1) Competitor (AID 1508620).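 Note: GST tagged CIB1 binding a fluorescein labelled alphaIIb integrin peptide tracer; top concentration of the series differs between compounds.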 Conditions: CIB1-GST / FITC-alphaIIb peptide fluorescence polarization; series mostly up to 114 µM. Put shortly:
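CIB1-GST (1 uM final) and compound incubated 15 min at room temperature before adding FITC-alphaIIb peptide tracer (100 nM final). Competition for binding read by fluorescence polarization (ex 480, em 540) after another 15 min at room temperature.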
On the technique in general: Quantitative high-throughput screening tests each substance at several concentrations.
For the compound `Cc1cc(N2CCN([C@@H]3CN[C@H](C(=O)N4CCSC4)C3)CC2)n(-c2ccccc2)n1`, the Potency entry was “inactive”. On the same count and under the same terms, next, `CCC(C)C(=O)O[C@H]1CCC=C2C=C[C@H](C)[C@H](CC[C@@H](O)C[C@@H](O)CC(=O)O)[C@H]21` (stereo partly drawn): “inactive”; `Cc1nc2ccc(Oc3ccc(F)cc3)cc2c(=O)n1C[C@H]1CCCN(C(C)C)C1`: “inactive”; `CC(=O)c1cc(C(=O)N[C@@H](C)Cn2ccc(-c3ccc(C#N)c(Cl)c3)n2)[nH]n1`: “inactive”. As to `C=C(C)[C@@H]1CC[C@]2(C)CC[C@]3(C)[C@H](CC[C@@H]4[C@@]5(C)CC[C@@H](O)C(C)(C)[C@@H]5CC[C@]43C)[C@@H]12`, the Potency entry is “inactive”. `C[C@@H]1O[C@@H](O[C@@H]2[C@@H](O[C@@H]3O[C@@H](C)[C@H](O[C@@H]4OC[C@H](O)[C@H](O[C@@H]5OC[C@@H](O)[C@H](O)[C@H]5O)[C@H]4O)[C@@H](O[C@@H]4OC[C@](O)(CO)[C@H]4O)[C@H]3O)[C@H](OC(=O)[C@]34CCC(C)(C)C[C@H]3C3=CCC5[C@@]6(C)C[C@H](O)[C@H](O[C@@H]7O[C@H](CO[C@@H]8OC[C@H](O)[C@H](O)[C@H]8O)[C@@H](O)[C@H](O)[C@H]7O)C(C)(C)C6CC[C@@]5(C)[C@]3(C)C[C@H]4O)OC[C@H]2O)[C@H](O)[C@H](O)[C@H]1O` (stereo partly drawn): the activity change, negative = inhibition was -4.21% [at 12.4 µM] (inactive). Regarding `COc1ccc([C@@]2(O)c3c(ccc4c3OC(C)(CCC=C(C)C)C=C4)NC(=O)[C@@H]2OC)cc1` (stereo partly drawn), the Potency result is “inactive”.

Consider `COC(=O)C1(C)CCC2(C(=O)O)CCC3(C)C(=CCC4C5(C)CC(O)C(OC6OCC(O)C(O)C6O)C(C)(CO)C5CCC43C)C2C1` (stereo not drawn), for which the Potency entry was “inactive”.
